Active and inactive are the calls of the source.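 The calls were made as follows, unless noted: active = inhibition above 20% together with a positive visual image hit; inconclusive = visual image hit but inhibition not above 20%; inactive = no visual image hit.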
Legend:
[1] = inhibitors of TNFa-induced NFkB p65 translocation, primary screen, imaging, HUVEC, MLSMR starter and 10KST1 sets (AID 438); details: HUVEC TNFa-induced p65 nuclear translocation; cell count: measured here: nuclei count (cytotoxicity indicator), at 2.08 µM; inhibition: at 2 µM, stronger effect = higher value, 0% TNFa-plus-vehicle, 100% no-TNFa wells;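 also: compound added about 3h40 before a 20 min TNFalpha stimulation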;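 as to inhibition: signal is the nuclear over cytoplasmic p65 intensity ratio per well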
[2] = inhibitors of mutant huntingtin aggregation, primary screen, imaging, exon1htt(103Q)mCFP cells, high-content imaging (AID 483;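 active = visual image review flags a hit and inhibition of aggregation exceeds 20%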;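 also: compound exposure lasted 3 days before fixation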;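 as to nuclei count: percent of the per-plate median nuclei count of sample wells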); details: exon1htt(103Q)mCFP cell line, aggregate imaging, at 2 µM; inhibition of aggregation: stronger effect = higher value; nuclei count: measured here: cell count, toxicity
[3] = inhibitors of E-selectin induction by TNFa, primary screen, imaging, HUVEC, immunofluorescence, MLSMR starter and 10KST1 sets (AID 487;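 active = visually confirmed hit in the image check and inhibition above 20%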;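 as to inhibition: signal is fraction of cell area covered by stained E-selectin grains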;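 as to nuclei count: 100% = median nuclei count of all wells on the same plate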); details: HUVEC TNFalpha-induced E-selectin immunofluorescence imaging, at 2 µM; inhibition: stronger effect = higher value; nuclei count: measured here: cell number, toxicity
[4] = DUSP6 inhibitors restoring Erk phosphorylation by chemical complementation, primary imaging in DUSP6-transfected HeLa (AID 609;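 active = compounds giving at least 50% inhibition in the cell-based MKP-3 phosphatase rescue imaging test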;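 as to inhibition: phospho-Erk level distribution per well compared with pooled transfected vehicle control wells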); details: HeLa MKP-3 transfected, phospho-Erk imaging KS statistic, at 10 µM, cells stimulated with TPA for 15 min
[5] = target: Dual specificity protein phosphatase 6 (Homo sapiens) (UniProt Q16828); test: as above; details: HeLa MKP-3 transfected, phospho-Erk imaging KS statistic; at 10 µM; stronger effect = higher value; cells stimulated with TPA for 15 min
[6] = target: Voltage-gated potassium channel subunit beta-2 (Rattus norvegicus) (UniProt P62483); test: KvBeta enzyme negative modulators, primary screen, biochemical, NADPH fluorescence (AID 622;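 active = fluorescence slope higher than the sample average by over 3 SD, cut at about -0.22 in these data, passing the limit was not always enough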;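 also: slope of raw intensity against log time taken from 70 to 1610 s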); details: recombinant KvBeta, 4-cyanobenzaldehyde reduction, at 10 µM, stronger effect = higher value
[7] = target: Voltage-gated potassium channel subunit beta-2 (Rattus norvegicus) (UniProt P62483); test: KvBeta positive modulators, primary screen, biochemical, NADPH fluorescence (AID 623;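 active = NADPH fluorescence slope more negative than the mean of all samples by about 3 SD, 99.7% confidence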;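 also: fluorescence intensity change per second fitted from 20 to 320 s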); details: Recombinant KvBeta, NADPH fluorescence decrease slope, 10 min; at 10 µM; stronger effect = lower value
[8] = target: Muscarinic acetylcholine receptor M4 (Homo sapiens) (UniProt P08173); test: compounds altering M4/GIRK thallium flux, either direction, primary screen, M4 allosteric agonist project, cell-based, HEK293 M4/GIRK, BTC-AM (AID 625;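 active = fluorescence slope after compound addition differing from the mean of all tested samples at 99.7% confidence, mostly higher but some lower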;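 also: thallium influx through GIRK channels coupled to M4 in HEK293 cells with BTC-AM dye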); details: at 10 µM, actives lie on both sides
[9] = inhibitors of larval lipid processing in zebrafish, primary screen, whole organism, PED6 fluorescence, gall bladder and intestine (AID 686;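 active = a full or partial loss of lipid-probe fluorescence in the fish gall bladder, intestine or both, judged by eye; inactive = no fluorescence loss, or compound toxic to the fish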;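 also: larvae 5 to 7 days old with five fish per well; signal comes from phospholipase A2 cleavage of quenched PED6 carried via bile; overnight exposure to compound and PED6 before scoring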); details: Zebrafish larvae PED6 lipid processing, fluorescence scoring; screened at 20 µM (by protocol)
[10] = inhibitors of Chlamydomonas gravitaxis, primary screen, whole organism, Chlamydomonas reinhardtii, WT vs cilia-less mutant, absorbance, 96-well (AID 463189;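 active = inhibition at or above 50% relative to wild type and mutant plate controls; inactive = inhibition below 50%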;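 also: 0% = wild type cc124 cells in DMSO and 100% = ciliumless bld1 mutant cells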); details: OD600 absorbance, 2 days, at 10 µM, stronger effect = higher value
[11] = inhibitors of Sendai virus-induced IRF3 signaling, primary screen, TLR/RLR signaling modifier project, cell-based, Sendai virus stimulus, luciferase, 10K MLSCN set (AID 602276;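 active = inhibition at or above 50% at 10 µM; inactive = inhibition below 50%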;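 also: firefly luciferase from ISG56 promoter only with Renilla not read in this screen; 0% = Sendai virus plus DMSO and 100% = medium plus DMSO without virus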); details: HEK293 RL24 IRF3 luciferase reporter, at 10 µM, stronger effect = higher value
[12] = inhibitors of poly I:C-induced TLR3 signaling, primary screen, cell-based, poly I:C stimulus, luciferase, 10K MLSCN set (AID 602277;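 active = inhibition of the reporter signal at or above 50%; inactive = inhibition below 50%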); details: HEK293-TLR3 RL24 IRF3 luciferase reporter, at 10 µM, stronger effect = higher value
[13] = measured here: cell density z-score
[14] = measured here: nuclear c-Myc green intensity z-score
[15] = measured here: nuclear pErk red intensity z-score, stronger effect = higher value

Dual specificity protein phosphatase 6 (Homo sapiens), sequence (Q16828 whole entry, looked up): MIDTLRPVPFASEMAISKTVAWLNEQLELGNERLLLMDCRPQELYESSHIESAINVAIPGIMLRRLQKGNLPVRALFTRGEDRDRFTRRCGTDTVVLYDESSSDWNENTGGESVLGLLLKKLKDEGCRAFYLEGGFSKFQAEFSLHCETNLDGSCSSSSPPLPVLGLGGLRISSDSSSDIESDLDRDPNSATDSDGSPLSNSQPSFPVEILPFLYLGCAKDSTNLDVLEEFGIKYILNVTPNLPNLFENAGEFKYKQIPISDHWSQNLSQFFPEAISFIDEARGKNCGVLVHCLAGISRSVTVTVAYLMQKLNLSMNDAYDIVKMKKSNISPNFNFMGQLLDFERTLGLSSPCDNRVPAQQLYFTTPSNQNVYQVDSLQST
Muscarinic acetylcholine receptor M4 (Homo sapiens), sequence (P08173 whole entry, looked up): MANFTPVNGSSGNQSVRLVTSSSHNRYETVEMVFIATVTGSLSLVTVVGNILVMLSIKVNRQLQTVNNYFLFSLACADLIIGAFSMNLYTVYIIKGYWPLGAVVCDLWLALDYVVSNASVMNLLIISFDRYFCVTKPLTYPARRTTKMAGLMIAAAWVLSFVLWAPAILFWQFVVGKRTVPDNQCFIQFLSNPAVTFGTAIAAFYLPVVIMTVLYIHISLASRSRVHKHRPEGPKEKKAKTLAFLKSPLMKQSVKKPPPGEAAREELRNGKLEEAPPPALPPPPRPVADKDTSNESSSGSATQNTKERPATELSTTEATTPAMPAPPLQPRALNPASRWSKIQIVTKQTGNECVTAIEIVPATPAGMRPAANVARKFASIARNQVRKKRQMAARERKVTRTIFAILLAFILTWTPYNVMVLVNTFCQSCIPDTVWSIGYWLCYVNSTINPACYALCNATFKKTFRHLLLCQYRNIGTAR
Voltage-gated potassium channel subunit beta-2 (Rattus norvegicus), sequence (P62483 whole entry, looked up): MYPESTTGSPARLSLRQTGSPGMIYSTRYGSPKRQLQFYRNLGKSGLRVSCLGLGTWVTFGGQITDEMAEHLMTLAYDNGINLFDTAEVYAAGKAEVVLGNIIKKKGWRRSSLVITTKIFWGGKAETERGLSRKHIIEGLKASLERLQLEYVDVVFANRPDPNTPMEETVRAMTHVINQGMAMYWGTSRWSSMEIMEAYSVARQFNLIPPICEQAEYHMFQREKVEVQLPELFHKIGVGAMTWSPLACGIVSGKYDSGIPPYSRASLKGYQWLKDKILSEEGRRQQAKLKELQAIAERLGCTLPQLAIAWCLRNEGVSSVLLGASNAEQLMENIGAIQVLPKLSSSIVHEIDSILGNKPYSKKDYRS

| SMILES | cell count [1] | inhibition [1] | inhibition of aggregation [2] | nuclei count [2] [%] | inhibition [3] | nuclei count [3] [%] | z-score [4, 13] | z-score [4, 14] | z-score [4, 15] | inhibition [5] | fluorescence slope [6] | NADPH fluorescence slope [7] | fluorescence slope [8] | outcome [9] | inhibition [10] | inhibition [11] | inhibition [12] |
| --- | --- | --- | --- | --- | --- | --- | --- | --- | --- | --- | --- | --- | --- | --- | --- | --- | --- |
| CCOC(=O)C1(C(=O)OCC)C(c2ccccc2)CC(O)N1C(C)=O (configuration not stated) | 820 | -8.8% (inactive) | -55.9% (inactive) | 103 | -65.8% (inactive) | 126 | -0.838 | 1.16 | -0.266 | 32.3% (inactive) | -0.351 (inactive) | -2.6e-05 (inactive) | 0.00504 (inactive) | inactive | 33.6% (inactive) | 15% (inactive) | 22.6% (inactive) |
| CCOC(=O)c1[nH]c2ccc(Br)cc2c1NC(=O)CNC | 737 | 5.1% (inactive) | -0.9% (inactive) | 113 | -29% (inactive) | 141 | -0.195 | 0.821 | 0.769 | 11.9% (inactive) | -0.518 (inactive) | -6.6e-05 (inactive) | 0.00596 (inactive) | inactive | -9.05% (inactive) | 18.6% (inactive) | 33.1% (inactive) |
| O=C1C2ON(c3ccccc3)C(c3cccnc3)C2C(=O)N1c1ccccc1 (configuration not stated) | 667 | -4.7% (inactive) | -1.5% (inactive) | 104 | -28.2% (inactive) | 130 | 0.476 | 0.609 | -0.133 | 16% (inactive) | -0.503 (inactive) | -2.9e-05 (inactive) | 0.00593 (inactive) | inactive | -4.82% (inactive) | -8.41% (inactive) | -21.8% (inactive) |
| COC(=O)c1cc(=O)n2c(-c3ccc(OC)cc3)csc2n1 | 468 | -6.9% (inactive) | 8.7% (inactive) | 104 | -46.8% (inactive) | 133 | -0.555 | 0.15 | -1.12 | 1.98% (inactive) | -0.383 (inactive) | -3.1e-05 (inactive) | 0.00743 (inactive) | inactive | -2.61% (inactive) | 18.2% (inactive) | 19.9% (inactive) |
| Cn1c(=O)[nH]c(=O)c2c1nc(N(CCO)Cc1ccccc1)n2Cc1ccccc1Cl | 650 | 4.6% (inactive) | -19.3% (inactive) | 139 | -37.5% (inactive) | 109 | 1.19 | -1.16 | -0.515 | 1.63% (inactive) | -0.438 (inactive) | -6.1e-05 (inactive) | 0.00652 (inactive) | inactive | 31.2% (inactive) | 16.5% (inactive) | 28.7% (inactive) |
| CCOC(=O)C1=C(CSc2nc(C)cc(C)c2C#N)OC(N)=C(C#N)C1c1cccs1 (configuration not stated) | 502 | 7.3% (inactive) | -14.2% (inactive) | 102 | -103% (inactive) | 95 | 0.722 | -1.39 | -0.564 | -2.47% (inactive) | -0.493 (inactive) | -2.9e-05 (inactive) | 0.00829 (inactive) | inactive | 8.41% (inactive) | 13.2% (inactive) | 23.4% (inactive) |
| N#C/C(C(=O)N1CCOCC1)=C1/SC(Cc2ccccc2)C(=O)N1c1ccccc1 (configuration not stated) | 520 | -7.6% (inactive) | 18.9% (inactive) | 105 | 3.5% (inactive) | 112 | -1.65 | 1.02 | 0.783 | -2.09% (inactive) | -0.431 (inactive) | -3.8e-05 (inactive) | 0.00475 (inactive) | inactive | -6.43% (inactive) | 15.2% (inactive) | 24.9% (inactive) |
| Cc1cc(C)n(C(=O)CNC(=O)C2COc3ccccc3O2)n1 (configuration not stated) | 659 | -7.8% (inactive) | -13.6% (inactive) | 105 | -92.7% (inactive) | 124 | 0.273 | -1.59 | 0.636 | 3.66% (inactive) | -0.393 (inactive) | -4.6e-05 (inactive) | 0.00449 (inactive) | inactive | 15.9% (inactive) | 15.9% (inactive) | 20.1% (inactive) |
| COc1ccc2c(c1)[nH]c1c(=O)n(CCN(C)C)cnc12 | 660 | -3.5% (inactive) | -8.1% (inactive) | 102 | 23.1% (inactive) | 135 | -1.37 | 2.24 | -0.536 | 9.61% (inactive) | -0.449 (inactive) | -3.5e-05 (inactive) | 0.00667 (inactive) | inactive | 2.29% (inactive) | 17% (inactive) | 24.4% (inactive) |
| CC(=Nc1cccc(O)c1)c1sc2ccccc2c1O | 745 | -2.4% (inactive) | -13% (inactive) | 96.4 | -0.7% (inactive) | 123 | 0.824 | 0.631 | -1.52 | 13.2% (inactive) | -0.303 (inactive) | -6.7e-05 (inactive) | 0.0088 (inactive) | inactive; toxic | -2.68% (inactive) | -6% (inactive) | 76.3% (active) |
| COc1ccc(C2(CN(C(C)=O)C(C)=O)CCCC2)cc1OC | 676 | -6.2% (inactive) | 6.8% (inactive) | 109 | -28.3% (inactive) | 139 | -0.215 | 1.01 | -1.44 | 1.98% (inactive) | -0.504 (inactive) | -6.2e-05 (inactive) | 0.00396 (inactive) | inactive | -15.3% (inactive) | 1.22% (inactive) | 7.89% (inactive) |

Source: PubChem BioAssay
